Test [1] concerns the target Cytochrome P450 1A2 (Homo sapiens) (UniProt P05177). The test is described as follows: p450-cyp1a2 (AID 410; calls by dose curve; further: potency means the concentration at half of the fitted maximal effect). The procedure, abridged: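 Luminescent demethylation readout: Luciferin-ME (100uM, equal to Km) turned over by 20nM CYP1A2 for 60 min at room temperature after NADPH regeneration addition, following 10 min compound preincubation. Normalization used 57 uM furafylline as full inhibition.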

Test [2] in a line: NFAT Signaling Pathway (AID 444; active means well fitted curve in either direction with a large enough effect, not every such curve was filed as active;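 further: carbachol stimulus at about its EC50 of 1 µM final; on the % scale 0 is the no-effect control and ±100 the full control effect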). The following applies: Jurkat NFAT-bla M1, carbachol, beta-lactamase ratio, 5 h. The procedure, abridged: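 Read-out: CCF4 FRET ratio (460 nm/530 nm) after 1 h RT dye loading, used for %activity and AC50 from titration series. Cells: Jurkat NFAT-β-lactamase/M1 line, treated with compound plus 1 uM carbachol for 5 h, 37 °C.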
Test [3] is described as follows: Stat Signaling Pathway (AID 446; active means well fitted curve in either direction with a large enough effect, not every such curve was filed as active;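 further: ME-180 cervical cancer cells given 40 pM IL-6 alongside compound; SIE-controlled beta-lactamase reporter measured as 460/530 nm FRET emission ratio; on the % scale 0 is the no-effect control and ±100 the full control effect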). The procedure, abridged:
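FRET read-out (405 nm excitation, 460/530 nm emission) of a beta-lactamase reporter under a STAT-inducible element in ME-180 cervical carcinoma cells. Cells with compound receive 40 pM IL-6 for 5 h. Values are normalised to AC90 stimulation and AC90 JAK-inhibitor controls.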

In test [4] the target is Glucocorticoid receptor (Homo sapiens) (UniProt P04150). As to the kind of experiment: GR-GFP Redistribution (AID 450;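 active means compounds whose dose series gives a full or clear partial fitted curve of increased nuclear translocation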; further: potency means the concentration at half of the fitted maximal effect). The following applies: U2OS GR-GFP nuclear translocation, laser cytometry, 2 h.
Test [5] shares this target. The test is described as follows: GR-EFC Redistribution (AID 451; calls by dose curve; further: potency means the concentration at half of the fitted maximal effect). The conditions noted are these: CHO-K1 GR-EFC translocation, beta-gal luminescence, 2 h. The procedure, abridged: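 Translocation of GR-ED fusion to nuclear EA restores b-gal, read by luminescence after 1 h room-temperature detection. Engineered CHO-K1 biosensor cells, 1,000/well, exposed 2 h at 37 C to titrations up to 46 uM final.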

In test [6] the target is Mitogen-activated protein kinase 10 (Mus musculus) (UniProt Q61831). As to the kind of experiment: JNK3 AlphaScreen Assay (AID 530; active means well fitted curve in either direction with a large enough effect, not every such curve was filed as active;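 further: kinase came from lysate of stimulated human HepG2 cells; signal reports phosphorylation of biotinylated GST-cJun 1-79 at Ser73 with 10 µM ATP; on the % scale 0 is the no-effect control and ±100 the full control effect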). The procedure, abridged: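 qHTS titrations with 15 min compound pre-incubation before adding ATP (10 uM final). Read-out: AlphaScreen of Ser73-phosphorylated biotin-GST-cJun using HepG2 lysate JNK3 activated by IL-1β and TNFα.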
(Alpha assays give light when donor and acceptor beads are brought close together.)

Test [7] addresses 3',5'-cyclic-AMP phosphodiesterase 4B (Homo sapiens) (UniProt Q07343). The test is described as follows: qHTS Assay for Inhibitors of PDE-IV (AID 607; active means well fitted activation curve with a large enough effect in the main read-out, with a control signal flat, not every such curve was filed as active; further: % of control where 0% means no effect). The procedure, abridged:
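Cell-based read-out of cAMP via a modified cyclic nucleotide-gated channel and membrane potential dye (535/590 nm) in HEK293 cells expressing PDE4 endogenously. Compounds tested up to 22.9 uM final; 100 uM RO 20-1724 reference.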
For orientation: qHTS replaces the single test concentration by a dilution series.

For test [8], the target named is Guanine nucleotide-binding protein G(i) subunit alpha-1 (Homo sapiens) (UniProt P63096). The test is described as follows: qHTS Assay for Inhibitors of RGS12 GoLoco Motif Activity (Green Fluorophore) (AID 879).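 Further: 0% = labeled peptide with Gαi1 and full inhibition = labeled peptide alone without protein; negative values mean loss of peptide binding seen as reduced polarization.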 The procedure, abridged:
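A drop in FITC polarization marked displacement of the FITC-tagged RGS12 GoLoco peptide (10 nM) from Gαi1 (50 nM). Compounds were incubated 10 min at room temperature in Tris pH 7.5 buffer containing 150 mM NaCl, 0.1 mM GDP and 0.05% NP40; unlabeled peptide titration served as control.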

Test [9] concerns the target Muscarinic acetylcholine receptor M1 (Rattus norvegicus) (UniProt P08482). As to the kind of experiment: qHTS Assay for Antagonists of Acetylcholine Muscarinic M1 Receptor: Measurement of IP-One Response (AID 944). Further: nearly all actives have a fitted effect of over 75% in size. The procedure, abridged:
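IP1 accumulation measured via TR-FRET between d2-IP1 and Eu-cryptate anti-IP1 antibody after carbachol (200 nM, EC80) stimulation for 30 min; rat M1-transfected CHO cells received compound 10 min before agonist.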

Test [10] deals with Pyruvate kinase (Leishmania mexicana) (UniProt Q27686). The test is described as follows: qHTS Validation Assay for Inhibitors of Leishmania Mexicana Pyruvate Kinase (AID 945).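 Further: 0% = DMSO only neutral control wells.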 The procedure, abridged:
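Compounds are tested as eight-point concentration series. Reactions contain 0.2 nM LmPYK E451W, 0.5 mM PEP, 0.1 mM ADP, 7 mM MgCl2 and 50 mM KCl at pH 7.2, run 1 h at room temperature, then read by PKLight luminescence.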

Test [11] addresses Pyruvate kinase PKM (Homo sapiens) (UniProt P14618). The test is described as follows: qHTS Assay for Activators of Human Muscle Pyruvate Kinase (AID 954; active means well fitted curve in the direction sought with a large enough effect, not every such curve was filed as active;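 further: 0% = uninhibited enzyme and -100% = no enzyme or full thiadiazolimine inhibition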). The procedure, abridged:
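ATP production by PKM2 detected via luciferase luminescence after 1 h room-temperature reaction (0.1 nM enzyme, PEP at Km 0.5 mM, ADP 0.1 mM, pH 7.2 imidazole buffer). Inhibition scaled to no-enzyme control; activation referenced to 0.3 nM enzyme wells.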

For test [12], the target named is Alpha-galactosidase (Coffea arabica) (UniProt Q42656). As to the kind of experiment: Counterscreen for Glucocerebrosidase Inhibitors: qHTS Assay for Coffee Bean alpha-Galactosidase at pH 4.5 (AID 957).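 Further: plate controls were enzyme alone for no effect and no enzyme for full effect.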 The procedure, abridged:
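Fluorogenic qHTS at pH 4.5 (citrate buffer with Tween-20): 2 nM enzyme, 80 uM 4-MU-alpha-galactoside substrate, compound titrated 0.7 nM to 77 uM, 20 min room temperature. Glycine/NaOH stop; 4-MU read Ex 365/Em 440; Hill-equation AC50 against no-enzyme and enzyme controls.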
On the technique in general: A counterscreen serves to expose hits that act by an unwanted route or on another target.

Test [13] addresses Alpha-galactosidase A (Homo sapiens) (UniProt P06280). As to the kind of experiment: Counterscreen for Glucocerebrosidase Inhibitors: qHTS Assay for Human alpha-Galactosidase at pH 4.5 (AID 992). Further: 0% is about no effect. The procedure, abridged: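 Fluorogenic 1536-well qHTS at pH 4.5 (citrate, Tween-20): 2 nM enzyme, 80 uM 4-MU-alpha-galactoside, 20 min room temperature, NaOH/glycine stop. Titration 0.7 nM to 77 uM, data normalized to no-enzyme and full-activity controls, Hill-fitted AC50.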

In test [14] the target is alpha-glucosidase (Oryza sativa, rice) (UniProt Q653V4). The test is described as follows: Counterscreen for Glucocerebrosidase Inhibitors: qHTS Assay for Rice alpha-Glucosidase at pH 5.0 (AID 997).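 Further: 0% = full activity with enzyme and -100% = basal without enzyme.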 The method, boiled down: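 Endpoint fluorogenic assay at pH 5.0: compounds (0.7 nM to 77 uM) titrated against 4 nM rice enzyme and 400 uM 4-MU-alpha-glucoside for 20 min at room temperature; NaOH/glycine stop, read ex 365/em 440 nm, Hill-fitted AC50.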

The target of test [15] is Alpha-galactosidase (Coffea arabica) (UniProt Q42656). As to the kind of experiment: Counterscreen for Glucocerebrosidase Inhibitors: qHTS Assay for Coffee Bean alpha-Galactosidase at pH 5.9 (AID 998).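 Further: plate controls were uninhibited enzyme for no effect and no-enzyme basal signal for full effect.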 The method, boiled down:
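Fluorogenic 4-MU substrate hydrolysis, 80 uM substrate and 2 nM coffee bean alpha-galactosidase, pH 5.9 citrate buffer, 20 min at room temperature, then NaOH/glycine stop. Titration 0.7 nM–77 uM, normalized to no-enzyme and enzyme controls, AC50 via Hill equation.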

The target of test [16] is DNA dC->dU-editing enzyme APOBEC-3G (Homo sapiens) (UniProt Q9HC16). As to the kind of experiment: qHTS for inhibitors of Vif-A3G interactions: Validation (AID 588379). Further: 0% is about no effect. The method, boiled down: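 Yellow fluorescence (Ex 488, Em 500-530) of Vif-coexpressing HeLa A3G-eYFP cells, scanned by Acumen cytometer, reports blocked A3G degradation. Cells plated at 700/well overnight at 37 deg C before compound addition, then a further overnight compound incubation at 37 deg C.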

Test [17] relates to Zika virus NS2B-NS3 protease. As to the kind of experiment: Primary screen GU AMC qHTS for Zika virus inhibitors (AID 1347154).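 Further: 0% = no-inhibitor control and -100% = no-enzyme control; nearly all actives have a fitted effect of over 70% in size.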 The method, boiled down:
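Fluorogenic AMC-substrate cleavage by noncovalent NS2B-NS3 protease complex (25 nM, pH 8.0 Tris buffer with Tween 20) followed for 15 minutes at room temperature (~20% conversion). Percent inhibition from ex340/em450 signal change, fitted by 4-parameter Hill equation.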

The nature of test [18]: qHTS Assay for Lipid Storage Modulators (AID 1519; calls by dose curve). The following applies: Drosophila S3 cells, BODIPY lipid droplet/cell ratio, laser cytometry, cells loaded with oleic acid; for activity change, negative = inhibition: at 57.5 µM (top of the series). The method, boiled down: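 Cells seeded at 5,000 per well were treated with compounds over a concentration series and loaded with oleic acid (400 uM, as added). Lipid droplet fluorescence (488 nm excitation, 500-530 nm channel) was read by laser-scanning cytometry and normalized to 20 uM Triacsin C.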

The target in test [19] is Ubiquitin carboxyl-terminal hydrolase 1 (Homo sapiens) (UniProt O94782). As to the kind of experiment: Inhibitors of USP1/UAF1: Pilot qHTS (AID 504865).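 Further: rhodamine fluorescence freed from ubiquitin-rhodamine substrate followed over time; top concentration of the series differs between compounds; on the % scale 0 is the no-effect control and ±100 the full control effect; nearly all actives have a fitted effect of over 35% in size.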 The method, boiled down: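 USP1/UAF1 complex (1nM) preincubated with compound 15 min at room temperature, then Ub-Rho substrate (150nM final) added. Fluorescence read kinetically at 480/540 nm, 6 reads every 60 seconds. Buffer: 50mM HEPES pH 7.8, 0.5mM EDTA, 0.1 mg/ml BSA, 1mM TCEP, 0.01% Tween-20.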

A short description of test [20]: Primary qHTS for small molecule stabilizers of the endoplasmic reticulum resident proteome: Secreted ER Calcium Modulated Protein (SERCaMP) assay (AID 1508630). Further: on the % scale 0 is the no-effect control and ±100 the full control effect. The procedure, abridged: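 The SH-SY5Y reporter protocol was run at 3 concentrations up to 38.3 uM (primary) or 11 concentrations (follow-up): 16 h compound, 100 nM thapsigargin for 4 h, then extracellular luciferase luminescence.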

Setting [21] is: measured here: cell count channel max response.
Where [22] appears, read: measured here: lipid channel max response.

Several values for one entry are separate records, joined by “and”; a condition that tells them apart may be missing. Equal values may be shown once. Results filed as inconclusive are left out. Activity calls are given as the source filed them. Unless noted, the call rests on the fitted dose curve; in most records, active means well fitted curve in the direction sought with a large enough effect; inconclusive means small, poorly fitted or top-dose-only effect, or another doubt; inactive means no such curve, though single readings can be large; an effect the other way counts as inactive or inconclusive.

Chain of Cytochrome P450 1A2 (Homo sapiens) (P05177 whole entry, looked up): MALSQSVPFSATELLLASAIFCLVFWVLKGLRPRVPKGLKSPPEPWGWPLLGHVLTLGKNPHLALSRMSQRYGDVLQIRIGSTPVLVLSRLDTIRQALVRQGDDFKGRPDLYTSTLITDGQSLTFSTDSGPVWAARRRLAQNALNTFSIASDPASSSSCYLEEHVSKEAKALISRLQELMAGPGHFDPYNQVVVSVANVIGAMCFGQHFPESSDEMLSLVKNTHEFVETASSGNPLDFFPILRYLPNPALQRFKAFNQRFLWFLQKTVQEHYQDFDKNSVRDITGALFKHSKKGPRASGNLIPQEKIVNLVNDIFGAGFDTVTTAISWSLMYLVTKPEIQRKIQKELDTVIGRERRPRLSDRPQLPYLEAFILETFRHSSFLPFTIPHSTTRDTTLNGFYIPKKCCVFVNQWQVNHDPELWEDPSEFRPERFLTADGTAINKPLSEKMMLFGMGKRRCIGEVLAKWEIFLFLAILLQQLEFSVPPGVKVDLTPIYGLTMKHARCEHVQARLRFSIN
Chain of DNA dC->dU-editing enzyme APOBEC-3G (Homo sapiens) (Q9HC16 whole entry, looked up): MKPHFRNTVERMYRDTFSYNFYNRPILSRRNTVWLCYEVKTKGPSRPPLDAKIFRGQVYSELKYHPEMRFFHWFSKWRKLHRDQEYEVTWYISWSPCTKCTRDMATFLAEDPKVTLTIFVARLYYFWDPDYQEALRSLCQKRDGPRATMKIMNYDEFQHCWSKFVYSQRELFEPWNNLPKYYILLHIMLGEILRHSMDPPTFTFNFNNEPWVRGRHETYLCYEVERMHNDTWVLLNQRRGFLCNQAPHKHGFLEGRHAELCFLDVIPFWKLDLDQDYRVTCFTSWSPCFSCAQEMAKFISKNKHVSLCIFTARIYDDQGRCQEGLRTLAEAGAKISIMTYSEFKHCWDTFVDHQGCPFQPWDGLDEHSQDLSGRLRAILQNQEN
Chain of Guanine nucleotide-binding protein G(i) subunit alpha-1 (Homo sapiens) (P63096 whole entry, looked up): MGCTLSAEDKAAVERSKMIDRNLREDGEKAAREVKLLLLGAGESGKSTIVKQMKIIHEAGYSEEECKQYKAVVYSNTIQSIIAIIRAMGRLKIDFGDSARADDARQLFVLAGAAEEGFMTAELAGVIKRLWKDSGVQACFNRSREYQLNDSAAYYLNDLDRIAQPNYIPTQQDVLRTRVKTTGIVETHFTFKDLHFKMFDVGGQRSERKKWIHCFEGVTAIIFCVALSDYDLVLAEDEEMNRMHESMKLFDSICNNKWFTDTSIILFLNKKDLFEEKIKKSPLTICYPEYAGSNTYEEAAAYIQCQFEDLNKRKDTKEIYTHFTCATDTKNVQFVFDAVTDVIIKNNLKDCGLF
Chain of 3',5'-cyclic-AMP phosphodiesterase 4B (Homo sapiens) (Q07343 whole entry, looked up): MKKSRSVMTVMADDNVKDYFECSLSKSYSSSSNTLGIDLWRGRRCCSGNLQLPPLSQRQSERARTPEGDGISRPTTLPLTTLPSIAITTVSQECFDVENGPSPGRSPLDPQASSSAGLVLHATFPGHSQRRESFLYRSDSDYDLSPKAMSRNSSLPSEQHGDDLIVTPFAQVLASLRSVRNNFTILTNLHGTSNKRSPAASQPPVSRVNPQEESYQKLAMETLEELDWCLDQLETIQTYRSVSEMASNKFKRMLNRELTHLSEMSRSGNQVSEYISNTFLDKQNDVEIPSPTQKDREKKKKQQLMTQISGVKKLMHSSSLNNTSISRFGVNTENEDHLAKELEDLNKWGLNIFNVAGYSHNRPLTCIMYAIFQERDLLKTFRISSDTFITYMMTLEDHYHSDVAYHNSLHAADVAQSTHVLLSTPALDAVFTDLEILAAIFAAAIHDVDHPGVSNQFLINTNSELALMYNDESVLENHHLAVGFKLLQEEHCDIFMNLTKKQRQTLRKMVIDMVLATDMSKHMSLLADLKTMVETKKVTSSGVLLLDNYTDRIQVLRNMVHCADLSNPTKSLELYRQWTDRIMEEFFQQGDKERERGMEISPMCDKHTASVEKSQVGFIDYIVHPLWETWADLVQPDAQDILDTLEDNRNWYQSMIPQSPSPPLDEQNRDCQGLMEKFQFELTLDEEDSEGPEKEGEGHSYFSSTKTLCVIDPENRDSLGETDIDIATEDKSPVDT
Chain of Pyruvate kinase PKM (Homo sapiens) (P14618 whole entry, looked up): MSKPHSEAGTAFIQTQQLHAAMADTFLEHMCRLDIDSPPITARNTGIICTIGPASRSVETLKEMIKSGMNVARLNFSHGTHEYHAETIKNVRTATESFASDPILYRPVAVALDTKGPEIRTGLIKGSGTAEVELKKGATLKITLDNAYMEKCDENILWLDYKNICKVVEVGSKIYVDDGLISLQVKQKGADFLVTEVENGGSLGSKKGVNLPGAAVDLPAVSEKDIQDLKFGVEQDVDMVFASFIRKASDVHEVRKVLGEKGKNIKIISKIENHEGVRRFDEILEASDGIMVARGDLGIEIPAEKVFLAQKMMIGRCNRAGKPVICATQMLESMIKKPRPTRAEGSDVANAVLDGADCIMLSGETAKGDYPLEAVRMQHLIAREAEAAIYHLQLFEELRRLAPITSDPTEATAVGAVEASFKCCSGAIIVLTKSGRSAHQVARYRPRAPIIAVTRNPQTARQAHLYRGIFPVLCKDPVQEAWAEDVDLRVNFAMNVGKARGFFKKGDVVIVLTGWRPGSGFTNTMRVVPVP
Chain of Pyruvate kinase (Leishmania mexicana) (Q27686 2-499 E452W): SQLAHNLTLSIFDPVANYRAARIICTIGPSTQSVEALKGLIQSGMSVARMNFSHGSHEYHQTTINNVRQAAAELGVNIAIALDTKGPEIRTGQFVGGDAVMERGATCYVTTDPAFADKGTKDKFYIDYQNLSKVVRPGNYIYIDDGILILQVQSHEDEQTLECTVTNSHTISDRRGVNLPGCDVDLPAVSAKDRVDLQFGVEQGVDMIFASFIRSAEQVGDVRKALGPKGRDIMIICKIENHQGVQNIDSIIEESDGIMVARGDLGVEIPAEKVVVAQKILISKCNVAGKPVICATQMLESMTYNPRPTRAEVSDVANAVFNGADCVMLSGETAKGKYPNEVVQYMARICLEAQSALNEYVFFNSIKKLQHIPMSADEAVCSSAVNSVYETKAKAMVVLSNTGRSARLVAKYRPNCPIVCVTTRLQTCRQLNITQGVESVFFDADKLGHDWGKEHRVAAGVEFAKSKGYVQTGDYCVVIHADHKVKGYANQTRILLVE
Chain of Alpha-galactosidase A (Homo sapiens) (P06280 whole entry, looked up): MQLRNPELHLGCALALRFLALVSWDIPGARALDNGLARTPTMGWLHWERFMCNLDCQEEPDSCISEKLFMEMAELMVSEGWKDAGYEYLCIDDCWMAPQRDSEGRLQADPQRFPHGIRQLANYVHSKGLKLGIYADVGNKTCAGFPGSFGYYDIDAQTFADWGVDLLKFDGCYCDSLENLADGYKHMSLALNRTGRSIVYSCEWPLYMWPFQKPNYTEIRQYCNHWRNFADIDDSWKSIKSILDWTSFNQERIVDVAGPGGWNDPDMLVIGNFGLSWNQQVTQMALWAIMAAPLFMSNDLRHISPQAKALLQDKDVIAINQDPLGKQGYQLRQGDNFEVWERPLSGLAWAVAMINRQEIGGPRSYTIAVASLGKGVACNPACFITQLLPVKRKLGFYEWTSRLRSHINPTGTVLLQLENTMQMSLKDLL
Chain of Alpha-galactosidase (Coffea arabica) (Q42656 whole entry, looked up): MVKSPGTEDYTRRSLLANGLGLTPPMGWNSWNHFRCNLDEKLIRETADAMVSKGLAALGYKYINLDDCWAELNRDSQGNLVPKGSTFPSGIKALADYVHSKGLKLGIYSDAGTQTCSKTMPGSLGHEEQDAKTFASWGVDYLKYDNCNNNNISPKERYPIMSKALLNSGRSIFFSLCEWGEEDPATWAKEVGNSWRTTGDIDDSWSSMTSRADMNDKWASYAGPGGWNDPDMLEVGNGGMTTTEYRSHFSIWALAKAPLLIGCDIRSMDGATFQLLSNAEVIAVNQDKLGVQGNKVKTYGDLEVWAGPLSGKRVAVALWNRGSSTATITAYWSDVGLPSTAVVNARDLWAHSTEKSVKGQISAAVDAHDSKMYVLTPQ
Chain of Ubiquitin carboxyl-terminal hydrolase 1 (Homo sapiens) (O94782 whole entry, looked up): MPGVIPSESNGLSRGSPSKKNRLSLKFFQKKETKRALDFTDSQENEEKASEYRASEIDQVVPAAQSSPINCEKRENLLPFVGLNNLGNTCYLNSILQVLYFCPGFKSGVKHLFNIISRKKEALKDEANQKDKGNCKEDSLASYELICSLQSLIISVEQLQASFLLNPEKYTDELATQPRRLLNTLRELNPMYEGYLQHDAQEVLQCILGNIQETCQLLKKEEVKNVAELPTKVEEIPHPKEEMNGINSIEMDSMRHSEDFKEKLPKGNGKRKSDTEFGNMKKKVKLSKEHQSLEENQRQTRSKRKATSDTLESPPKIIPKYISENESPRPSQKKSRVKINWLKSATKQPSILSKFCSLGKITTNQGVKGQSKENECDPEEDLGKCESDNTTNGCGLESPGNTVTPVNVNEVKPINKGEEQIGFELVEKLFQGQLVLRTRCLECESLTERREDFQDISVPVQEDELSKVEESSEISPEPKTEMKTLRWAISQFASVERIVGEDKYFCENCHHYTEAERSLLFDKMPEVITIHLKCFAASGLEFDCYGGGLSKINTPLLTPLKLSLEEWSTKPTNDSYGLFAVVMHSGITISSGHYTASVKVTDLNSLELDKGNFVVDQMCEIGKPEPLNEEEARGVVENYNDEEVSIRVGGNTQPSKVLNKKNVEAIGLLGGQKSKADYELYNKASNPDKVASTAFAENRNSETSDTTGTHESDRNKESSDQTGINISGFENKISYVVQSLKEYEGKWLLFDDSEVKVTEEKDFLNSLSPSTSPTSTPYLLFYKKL

On to `C[C@H](N)Cc1c[nH]c2ccc(OCc3cccs3)cc12`, for which the Potency in [1] was 1.58 µM (active) and 126 nM (active); in [4], > 46 µM (inactive); in test [5] it was > 46 µM (inactive). Also, in test [2] (at 38 µM (top of the series)), the activity change, negative = inhibition was 7.25% (inactive). Moreover, the compound was called inactive in [3], in [6], in [8], in test [10], in [11] and in test [12]. Also, the result in test [13], in [14] and in test [15] was inactive. The Potency result in test [7], in [9], in [16] and in test [17] was “inactive” throughout.
As for `CC(C)C[C@H](NC(=O)[C@H](Cc1ccccc1)NC(=O)CNC(=O)[C@H](C)NC(=O)[C@@H](N)Cc1ccc(O)cc1)C(=O)O`, the activity change, negative = inhibition in [17] was 14.3% [at 6.83 µM] (inactive).
In the case of `COc1ccc2[nH]cc(CCN(C)C)c2c1`, the Potency in test [1] was 15.8 µM (active); in test [4], > 46 µM (inactive) and > 20.6 µM (inactive); in test [5], > 46 µM (inactive). Further, the activity change, negative = inhibition in test [2] (at 17.2 µM (top of the series)) is -12.1% (inactive); in [2] (at 38 µM (top of the series)), -5.37% (inactive). The result in test [3], in test [6], in test [8], in test [10], in test [11] and in [12] was inactive. The compound was called inactive in [13], in test [14] and in [15]. The Potency result in test [7], in test [9] and in test [17] was “inactive” each time.
For the compound `CCN(CC)CCO[C@H]1CC[C@@]2(C)C(=CC[C@@H]3[C@H]2CC[C@]2(C)C(=O)CC[C@H]32)C1`, the result in test [6] was inactive. Further, the Potency entry in [7], in [19], in [16] and in [17] was “inactive” in each case. For the same compound, in test [18], the activity change, negative = inhibition was -3.37% (inactive). The max response was 16% in [18] (setting [21]) and 11.9% in test [18] (setting [22]).
On to `C[N+]1(C)CCc2cc3c(cc2C1C1OC(=O)c2c1ccc1c2OCO1)OCO3` (configuration not stated), for which the activity change, negative = inhibition in test [18] was 2.12% (inactive). Moreover, the results for the max response in test [18] (setting [21]) and in [18] (setting [22]) were 1.78% and 1.49%, respectively. Further, the Potency entry in [17] was “inactive”.
As for `CC(C)[C@@]1(NC(=O)[C@@H]2C[C@H]3c4cccc5[nH]cc(c45)C[C@@H]3N(C)C2)O[C@@]2(O)[C@H]3CCCN3C(=O)[C@H](Cc3ccccc3)N2C1=O`, the Potency in [4] and in [5] was > 46 µM (inactive) each time. The call in [6], in [8], in test [10], in test [11], in [12] and in [13] was inactive. In addition, the call in test [14] and in test [15] was inactive. Also, the Potency entry in test [7], in test [19], in test [16] and in test [17] was “inactive” in each case.
Take `C=CCN1C[C@H](C)N([C@H](c2ccc(C(=O)N(CC)CC)cc2)c2cccc(O)c2)C[C@H]1C`: in test [4], the Potency is > 46 µM (inactive).
As to `CNc1ccc2oc(C[C@H]3O[C@]4(CC[C@H]3C)O[C@H]([C@H](C)C(=O)c3ccc[nH]3)[C@H](C)C[C@H]4C)nc2c1C(=O)O`, the Potency in test [4] is > 46 µM (inactive). In addition, the result in [8], in test [10], in test [11], in test [12], in test [13] and in test [14] was inactive. The compound was classed as inactive in [15].
For the compound `CCCCCCC[n+]1ccc(-c2cc[n+](CCCCCCC)cc2)cc1`, the Potency entry in test [19] was “inactive”.
Take `N[C@]1(C(=O)O)CC[C@@H](C(=O)O)C1` (racemic): the Potency entry in test [17] and in test [20] was “inactive” in each case.
In the case of `N#CC(C#N)=Cc1cc(O)c(O)c([N+](=O)[O-])c1`, the Potency result in test [17] and in test [20] was “inactive” throughout.
Take `COc1ccc2c(CCN)c[nH]c2c1`: the Potency result in test [17] and in test [20] was “inactive” in each case.
